In PubChem BioAssay AID624377 (The Scripps Research Institute Molecular Screening Center, 2012) one finds inhibition data, which are given here for 50 compounds.

Out of some 360,000 compounds screened, about 680 (0.19%) were called active. Shown is part of a subset that was picked to be rich in actives. Unmarked numbers belong to inactive results. No stated cut-off is given here; in the data, active means inhibition above about 25%; inactive means the rest.

Arf-GAP with SH3 domain, ANK repeat and PH domain-containing protein 1 (Homo sapiens), sequence (Q9ULH1 325-724 limits assumed): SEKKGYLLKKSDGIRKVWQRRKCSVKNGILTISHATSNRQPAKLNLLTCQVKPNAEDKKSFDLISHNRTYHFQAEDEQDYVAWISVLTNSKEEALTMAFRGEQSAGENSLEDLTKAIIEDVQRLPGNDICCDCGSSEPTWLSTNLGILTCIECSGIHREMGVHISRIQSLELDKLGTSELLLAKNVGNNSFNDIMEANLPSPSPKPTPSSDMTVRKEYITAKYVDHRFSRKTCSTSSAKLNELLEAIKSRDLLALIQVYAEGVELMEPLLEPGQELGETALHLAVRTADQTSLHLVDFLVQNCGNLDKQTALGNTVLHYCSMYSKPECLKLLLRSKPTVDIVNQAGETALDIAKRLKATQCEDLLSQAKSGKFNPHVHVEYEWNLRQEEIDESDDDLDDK

The assay has as its target Arf-GAP with SH3 domain, ANK repeat and PH domain-containing protein 1 (Homo sapiens) (UniProt Q9ULH1). Put plainly: blockers of ASAP1-stimulated ARF1 GTP hydrolysis – biochemical, fluorescence polarization, primary screen (AID 624377).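 Further: 0% = vehicle with enzyme and substrate and 100% = no enzyme.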 To be noted: GDP FP detection, at 16.5 µM, hits give high values. A general note: Polarisation of emitted light reports the rotation of a fluorescent probe.
In the case of `COC(=O)[C@]12C[C@H](CC(=O)NCCCCc3ccccc3)C(=O)N(Cc3ccc4c(c3)OCO4)C1=C[C@H](C(C)(C)C)O[C@@H]2C`, the inhibition was -6.7%.
Under `CCOC(=O)c1ccc(NC(=O)c2c(NCc3ccccc3)[nH]c(=O)[nH]c2=O)cc1` stands -2.85%; under `COc1ccc(-c2ccc3c(n2)CCCN3S(=O)(=O)c2ccc(C)cc2)cc1`, -10.4%; under `C#CCN([C@@H](C)C(=O)OCC)S(=O)(=O)c1ccc(Br)cc1F`, 3.17%.
On to `CCN(CC)c1ccc2cc(C(N)=O)/c(=N\NC(=O)c3ccncc3)oc2c1`, for which the inhibition is 26.4% (active).
Regarding `COC(=O)c1c(-c2ccc(OC)cc2)c2c(c3c4cc(OC)ccc4n(S(=O)(=O)c4ccc(F)cc4)c13)C(=O)N(C)C2`, the inhibition is -0.62%.
In the case of `OC(CCl)CCl` it was 12.1%.
As for `CN(C)C(=O)c1cccc(-c2cnc3c(NC=O)cc(-c4ccc(C(=O)N5CCOCC5)cc4)cn23)c1`, the inhibition is -9.18%.
In the case of `CCCCCCCCN1C(=O)[C@@H](CC(=O)N2CCN(C(=O)OCC)CC2)C[C@@]2(C(=O)OC)C1=C[C@H](C1CCCC1)O[C@@H]2C` it was -6.71%.
Under `Cc1ccc2nc(SCC(=O)Nc3cccc4ccccc34)nc(=O)n2c1` stands 16.5%; under `Cc1ccc(C(=O)Nc2c(-c3ccccc3)[nH][nH]c2=O)cc1`, -5.65%; under `COC(=O)[C@]1(Cc2ccccc2)NC=C(C(=O)c2ccccc2)[C@@H]1c1cccc(OC)c1`, -16.7%.
Under `COCCNc1nc(Nc2ccccc2Cl)c2sc(-c3ccccc3)cc2n1` stands 13.4%; under `OCCNc1nc(Nc2ccc(Cl)c(Cl)c2)nc2ccccc12`, 26% (active).
Turning to `CCOc1cc(/C=N/NC(=O)c2ccncc2)cc(Br)c1O`, the inhibition is -12.7%.
With `CN1C(=O)C2CC(O)C(SC3CC4C(=O)N(C)C(=O)C4CC3O)CC2C1=O` (stereo not given), the inhibition was -4.75%.
Turning to `CCOC(=O)/C=C/c1ccccc1O`, the inhibition is 8.09%.
Consider `COC(=O)C1=C(C)NC(=S)NC1c1ccc(OC)cc1` (stereo not given), for which the inhibition is 3.47%.
In the case of `Nc1[nH]c(C(=O)c2ccccc2)c(-c2ccc(Cl)cc2Cl)c1C(=O)c1ccccc1` it was 1.42%; in that of `O=C1Nc2ccccc2C1=NN=Cc1ccco1`, 1.27%.
In the case of `COC(=O)[C@]12C[C@H](CC(=O)N3CCN(C(=O)C4CC4)CC3)C(=O)N(Cc3ccc4c(c3)OCO4)C1=C[C@H](C(C)(C)C)O[C@@H]2C` it was -0.19%; in that of `CCOC(=O)Cn1c2c(n(-c3ccc(F)cc3)c1=O)C=C(c1ccccc1)[C@@H](C)C(C(=O)N(C)C1CCCCC1)=C2`, -1.25%.
In the case of `COC(=O)[C@]12C[C@H](CC(=O)NCc3ccc(C)o3)C(=O)N(CCC3=CCCCC3)C1=C[C@H](C(C)(C)C)O[C@@H]2C` it was -6.9%.
As to `CC(=O)Nc1cccc(-c2cc(NC(C)=O)c3ncc(-c4ccccc4)n3c2)c1`, the inhibition is -3.7%.
Under `O=C(N[C@H](Cc1ccccc1)C(=O)N1CCCN(Cc2cccs2)CC1)[C@H]1O[C@@H](n2ccc(=O)[nH]c2=O)[C@H](O)[C@@H]1O` stands -8.2%.
In the case of `Cc1cccc(N2Cc3ccccc3C2=NC(=O)c2ccc(Cl)nc2)c1` it was -4.91%; in that of `COc1ccc(C(CNC(=O)c2ccc(S(=O)(=O)Nc3ccccc3C)cc2)N2CCOCC2)cc1` (stereo not given), 1.23%; in that of `COC(=O)c1ccc(NC(=O)C(C)N2C(=O)c3ccccc3C2=O)cc1` (stereo not given), 2.27%.
In the case of `COC(=O)C1=C(C)N(Cc2ccccc2C(F)(F)F)C(=NCc2ccc(C(F)(F)F)cc2)NC1c1ccc(F)cc1` (stereo not given) it was 8.73%; in that of `COC(=O)C1=C(C)NC(=O)/C1=C/c1ccc(CNS(=O)(=O)c2ccc(C)cc2)o1`, -2.9%; in that of `COC(=O)c1c(-c2ccc(OC)cc2)c2c(c3c4ccccc4n(S(=O)(=O)c4ccc(C)cc4)c13)C(=O)N(C)C2`, 5.81%.
With `Nc1nc2c(ncn2[C@@H]2O[C@H](C(=O)N[C@H](Cc3ccccc3)C(=O)NCC3CCCCC3)[C@@H](O)[C@H]2O)c(=O)[nH]1`, the inhibition is 5.87%.
In the case of `CCOC(=O)N1CCN(C(=O)C[C@H]2C[C@@]3(C(=O)OC)C(=C[C@H](C4CCCC4)O[C@@H]3C)N(Cc3ccccc3)C2=O)CC1` it was -6.46%.
In the case of `O=C(N/N=C/c1cccc([N+](=O)[O-])c1)C1CC(=O)N(c2ccc(Br)cc2)C1` (stereo not given), the inhibition was -8.22%.
Under `Nc1nc2c(ncn2[C@@H]2O[C@H](C(=O)N[C@@H](Cc3ccccc3)C(=O)NCc3ccccc3)[C@@H](O)[C@H]2O)c(=O)[nH]1` stands 1.52%; under `C=CCC[C@@H](CCCCC)OC(=O)/C=C/[C@@H](O)[C@H](O)C[C@H](O)CC=C`, 26.7% (active).
Consider `CCn1c2ccccc2c2cc(NC(=S)N3CCOCC3)ccc21`, for which the inhibition is -2.05%.
With `CC1CCN(C(=O)c2ncn3c2C(=O)N[C@@H](C)C3)CC1`, the inhibition was 1.95%.
For the compound `Fc1ccc(-c2ccc(-c3nn4c(-c5ccco5)nnc4s3)o2)cc1`, the inhibition was -2.12%.
Under `COc1ccc(CNS(=O)(=O)c2cc(Br)ccc2Br)cc1` stands -8.38%; under `Cc1noc(C)c1NC(=O)Nc1ccc2c(c1)C(=O)N([C@H](C)CO)C[C@H](C)[C@H](CN(C)Cc1ccncc1)OCCCC[C@@H](C)O2`, 3.29%.
In the case of `CCC(=C/c1sc2ccc3ccccc3c2[n+]1C)/C=C1\Sc2ccc3ccccc3c2N1C` it was 41.1% (active).
Regarding `COc1cc(Nc2nc3ccc(Cl)cc3n3cnnc23)cc(OC)c1OC`, the inhibition is -7.78%.
For the compound `C=CCC[C@H](CCCCC)OC(=O)/C=C/[C@H](O)[C@@H](O)C[C@@H](O)CC=C`, the inhibition was 5.11%.
Under `COC(=O)C1=C(C)N(Cc2ccc(F)cc2)C(=S)NC1c1cccc(Cl)c1` (stereo not given) stands -11.5%.
Turning to `COc1ccc(S(=O)(=O)Nc2ccc3c(c2)C(=O)N([C@H](C)CO)C[C@H](C)[C@@H](CN(C)C)OCCCC[C@H](C)O3)cc1`, the inhibition is -2.07%.
Under `COC(=O)[C@]12C[C@H](CC(=O)NCCc3ccccc3OC)C(=O)N(Cc3ccccc3)C1=C[C@H](C(C)C)O[C@@H]2C1CC1` stands -3.14%; under `Cc1cc(N2CCN(C(=O)OC(C)(C)C)C[C@H]2C)ccc1N1CCN(Cc2ccccc2)[C@H](C)C1`, 0.89%.
Under `CN1CCCCC(NC(=O)C(C)(C)C)C1=O` (stereo not given) stands -1.72%; under `CC(C)(C)n1nc(C2CC2)c(Br)c1NC(=O)c1ccccc1F`, -0.45%.

As a reminder, the inhibition is the drop in the measured response relative to a control, in per cent.
